According to the supplement of paper PMC10498489:
Among all 2,300 compounds or so, about 330 (14%) showed activity. These entries were drawn from the full list. Values without a mark were called inactive.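 Rule for the calls: active = median modified Z-score above 1.96; inactive = 1.96 or below.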

Tested on: HepG2 Srxn1-GFP reporter cells (+30 nM CDDO-Me)
Assay: Srxn1-GFP intensity median modified Z-score relative to plate median; higher = stronger NRF2 / oxidative stress reporter activation, active = hit call of the paper
Details: 10 µM; exposure time: 24h
Outline: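 Per-cell cytoplasmic GFP was measured on confocal images of formaldehyde-fixed, Hoechst-stained HepG2 Srxn1-GFP BAC reporter cells, excluding images with fewer than 100 cells. Before this, the cells (20,000 per well, 96-well plates) were co-exposed for 24 h to compound at 10 μM and an NRF2 activator at 30 nM with ≤0.1% DMSO, in three replicate plates. Each value is the median over replicates of the per-plate modified Z-score of GFP intensity. That score was scaled with 1.4826 × median absolute deviation.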

Row | Compound | Srxn1-GFP intensity median modified Z-score
1 | CC(O)CNS(=O)(=O)CC1CN(C(=O)C2CC2C)CCO1 (configuration not stated) | 1.25
2 | N=c1[nH]c(=S)c2ncn(C3O[C@H](CO)[C@@H](O)[C@H]3O)c2[nH]1 (some centres not stated) [euspeclibcmpd1778] | 41.1 (active)
3 | C=CCSCC=C [euspeclibcmpd1525] | 2.8 (active)
4 | CC(=O)Oc1cccc(C)c1 [euspeclibcmpd1228] | -0.455
5 | C=C[C@](C)(O)CCC=C(C)C [euspeclibcmpd1465] | -0.00229
6 | CC1=C(CC(=O)O)c2cc(F)ccc2C1=Cc1ccc([S+](C)[O-])cc1 (configuration not stated) [euspeclibcmpd284] | -0.29
7 | COc1ccc2c(=O)c(OC)c(-c3ccccc3)oc2c1 [euspeclibcmpd1977] | 0.483
8 | COC(=O)c1cc(OC)c(=O)c2c(OC)c(OC)ccc2c1 [euspeclibcmpd2293] | -0.421
9 | COC(=O)CCC(C)C1CCC2C3CC[C@@H]4C[C@H](O)CC[C@]4(C)C3C[C@H](O)[C@]12C (stereo partly drawn) [euspeclibcmpd1611] | -0.0244
10 | O=C(O)c1ccccc1OP(=O)(O)O [euspeclibcmpd1073] | -0.579
11 | CCCCOc1cc(C(=O)OCCN(CC)CC)ccc1N [euspeclibcmpd809] | 16.2 (active)
12 | C[C@]12CCC(OC(=O)c3ccccc3)CC1CCc1ccccc12 (some centres not stated) [euspeclibcmpd2434] | 0.0569
13 | Cc1c(N=c2[nH]cccc2C(=O)O)cccc1C(F)(F)F [euspeclibcmpd1313] | 0.328
14 | CC(N=C(N=c1cc[nH]cc1)NC#N)C(C)(C)C (configuration not stated) [euspeclibcmpd960] | 0.333
15 | CON=C(C(=O)NC1C(=O)N2C(C(=O)O)=C(CSc3nnnn3C)CSC12)c1csc(=N)[nH]1 (configuration not stated) [euspeclibcmpd505] | -0.115
16 | CC(=O)O[C@H]1CC[C@@]2(C)C(C[C@@H](OC(C)=O)[C@]3(C)C2CC[C@@]2(C)[C@H](c4ccoc4)OC(=O)C4O[C@]423)C1(C)C (some centres not stated) [euspeclibcmpd2319] | 5.12 (active)
17 | C#CCCCCCCCCCCCC(O)CC(O)COC(C)=O (stereo not drawn) [euspeclibcmpd1372] | 3.35 (active)
18 | C[C@H](CCC(=O)O)[C@H]1CCC2C3C(=O)CC4CC(=O)CC[C@]4(C)C3CC(=O)[C@@]21C (stereo partly drawn) [euspeclibcmpd2057] | -0.197
19 | CCC[C@@H]1CC(C(=O)N[C@H]([C@H]2O[C@H](SC)[C@H](O)[C@@H](O)[C@H]2O)[C@H](C)O)N(C)C1 (some centres not stated) [euspeclibcmpd172] | 0.221
20 | CC(=O)N=c1[nH]cc([N+](=O)[O-])s1 [euspeclibcmpd793] | 0.152
21 | COc1ccc(SCC(=O)c2ccc(O)cc2O)cc1 | 1.51
22 | CN(C)CC(=O)OCC(=O)C(O)C(O)C(O)C(O)O (configuration not stated) [euspeclibcmpd2264] | -0.422
23 | CCCN(Cc1nnc(-c2cccs2)o1)C(=O)CSc1nnc(-c2cccs2)n1C1CC1 | 0.54

Row | Compound | Srxn1-GFP intensity median modified Z-score
24 | O=c1[nH]c(=O)n([C@H]2C[C@H](O)C(CO)O2)cc1I (stereo partly drawn) [euspeclibcmpd2208] | 0
25 | COC(=O)N=c1[nH]c2ccc(Sc3ccccc3)cc2[nH]1 [euspeclibcmpd371] | 2.82 (active)
26 | C#C[C@]1(OC(C)=O)CCC2C3CCC4=CC(=NO)CCC4C3CC[C@@]21CC (some centres not stated) [euspeclibcmpd54] | -0.443
27 | CON=C(C(=O)N[C@@H]1C(=O)N2C(C(=O)O)=C(COC(C)=O)CS[C@H]12)c1csc(=N)[nH]1 [euspeclibcmpd2262] | -0.173
28 | O=C(NCC(O)=NO)c1ccc(Cl)cc1 [euspeclibcmpd774] | 0.804
29 | CC1OC1P(=O)(O)O (configuration not stated) [euspeclibcmpd2281] | -0.455
30 | NNCCc1ccccc1 [euspeclibcmpd231] | 0.202
31 | CC1(C)SC2C(NC(=O)C(N)c3ccccc3)C(=O)N2C1C(=O)O (configuration not stated) [euspeclibcmpd2081] | -0.172
32 | C[C@@H]1O[C@@H](O[C@H]2[C@@H](Oc3cc(O)c4c(c3)O[C@H](c3ccc(O)cc3)CC4=O)O[C@H](CO)[C@@H](O)[C@@H]2O)[C@H](O)[C@H](O)[C@H]1O [euspeclibcmpd1504] | -0.249
33 | N=C(N)N/N=C\c1c(Cl)cccc1Cl [euspeclibcmpd143] | 0.55
34 | CN(C)c1ccc2nc3ccc(N(C)C)cc3[s+]c2c1 [euspeclibcmpd789] | 9.06 (active)
35 | CC(C)NS(=O)(=O)C1CCN(C(=O)CCS(=O)(=O)C2CCCC2)C1 (configuration not stated) | 1.14
36 | N=c1[nH]c(=O)c2c(CCc3ccc(C(=O)NC(CCC(=O)O)C(=O)O)cc3)c[nH]c2[nH]1 (configuration not stated) [euspeclibcmpd2345] | -0.108
37 | CCc1c(C)cn(C(=O)NCCc2ccc(S(=O)(=O)NC(=O)N[C@H]3CC[C@H](C)CC3)cc2)c1O [euspeclibcmpd697] | -0.793
38 | Cc1cc(C)cc(-c2nnc(SCc3csc(Nc4ccccc4)n3)o2)c1 | 0.289
39 | COc1ccc2cc1Oc1ccc(cc1)C[C@H]1c3cc(c(OC)cc3CCN1C)Oc1c(OC)c(OC)cc3c1[C@H](C2)N(C)CC3 [euspeclibcmpd1476] | 21.7 (active)
40 | COc1cc2oc3cc(OC)c(OC)c(C=CC(C)C)c3c(=O)c2c(O)c1CC=C(C)C [euspeclibcmpd1769] | -0.34
41 | CCCOc1ccc2[nH]c(=NC(=O)OC)[nH]c2c1 [euspeclibcmpd575] | 5.09 (active)
42 | CC(NS(=O)(=O)c1cccc(Cl)c1)C1CCCO1 (configuration not stated) | 1.74
43 | O=c1ccn([C@@H]2O[C@H](CO)[C@@H](O)[C@H]2O)c(=O)[nH]1 [euspeclibcmpd2258] | -0.304
44 | CS(=O)(=O)c1ccc([C@H](O)[C@H](CF)NC(=O)C(Cl)Cl)cc1 [euspeclibcmpd827] | -0.193
45 | COc1cc2oc3cc(OC)c(OC)c(CC=C(C)C)c3c(=O)c2c(OC)c1CC=C(C)C [euspeclibcmpd1951] | 13.2 (active)
46 | CC(=O)Oc1cccc(O)c1 [euspeclibcmpd584] | 0.144

Row | Compound | Srxn1-GFP intensity median modified Z-score
47 | CC1(C)CC[C@]2(C(=O)O)CC[C@]3(C)C(=CCC4[C@@]5(C)CC[C@@H](O)C(C)(C)C5CC[C@]43C)C2C1 (some centres not stated) [euspeclibcmpd1603] | 4.09 (active)
48 | CCCCCC(CC(O)=NO)C(=O)NC(C(=O)N1CCCC1CO)C(C)C (configuration not stated) [euspeclibcmpd1993] | 11.7 (active)
49 | Cc1cc(/C=C/c2ccc3cc(N(C)C)ccc3[n+]2C)c(C)n1-c1ccccc1 [euspeclibcmpd260] | 28.6 (active)
50 | CC(C(=O)O)c1ccc2c(c1)[nH]c1ccc(Cl)cc12 (configuration not stated) [euspeclibcmpd425] | 0.027
51 | CCCCC(CC)CN1CN(CC(CC)CCCC)CC(C)(N)C1 (configuration not stated) [euspeclibcmpd1036] | 14.2 (active)
52 | C[C@]12CCC(=O)CC1=C1C[C@@H]1C1C2CC[C@@]2(C)C1[C@@H]1C[C@@H]1[C@@]21CCC(=O)O1 (some centres not stated) [euspeclibcmpd608] | -0.491
53 | COC1=CC(=O)C=C(OC)C1=O [euspeclibcmpd2007] | 0.392
54 | CC1=C2CC(=O)C=C[C@]2(C)C2C(C1)C1CC[C@](O)(C(=O)COC(=O)CCC(=O)O)[C@@]1(C)C[C@@H]2O (some centres not stated) [euspeclibcmpd2224] | -0.845
55 | O=c1[nH]cnc2c1ncn2C1O[C@H](CO)[C@@H](O)[C@H]1O (some centres not stated) [euspeclibcmpd1256] | -0.544
56 | CC(=O)OCC(=O)[C@@]12OC(C)(C)O[C@@H]1CC1C3CC(F)=C4CC(=O)C=C[C@]4(C)[C@@]3(F)[C@@H](O)C[C@@]12C (some centres not stated) [euspeclibcmpd130] | -0.571
57 | CCOC(=O)CCC(=O)O[C@H]1[C@H](O[C@@H]2[C@@H](C)[C@H](O[C@H]3C[C@@](C)(OC)[C@@H](O)[C@H](C)O3)C(C)C(=O)O[C@H](CC)[C@@](C)(O)[C@H](O)C(C)C(=O)C(C)C[C@@]2(C)O)O[C@H](C)C[C@@H]1N(C)C (stereo partly drawn) [euspeclibcmpd114] | 0.427
58 | OC(COC(c1ccccc1)c1ccccc1)CN1CCN(/C=C/Cc2ccccc2)CC1 (configuration not stated) | 0.401
59 | CC(C)C1CCC(C(=O)NC(Cc2ccccc2)C(=O)O)CC1 (configuration not stated) [euspeclibcmpd675] | -0.338
60 | O=C(O)C1CSCN1C(O)c1ccc(O)[nH]1 (configuration not stated) [euspeclibcmpd1087] | -0.1
61 | Cc1ccsc1C=CC1=NCCCN1C [euspeclibcmpd638] | 0.449
62 | COC(=O)C1=C2C(=O)CC(C)C2C(O[C@@H]2O[C@H](CO)[C@@H](O)[C@H](O)[C@H]2O)OC1 (some centres not stated) [euspeclibcmpd2225] | -0.236
63 | O=C(Oc1ccccc1C(=O)O)c1ccccc1O [euspeclibcmpd2] | -0.023
64 | O=c1oc2cc(O)ccc2s1 [euspeclibcmpd1146] | 5.96 (active)
65 | CCNCC(O)COc1ccc(CCOC)cc1 (configuration not stated) | 1.2
66 | S=C=Nc1ccc(N=C=S)cc1 [euspeclibcmpd1177] | 20.6 (active)
67 | CN(C)CCN(Cc1ccc(Cl)cc1)c1ccccn1 [euspeclibcmpd1219] | -0.833
